The record followed here is the supplement of paper PMC10849652.

Experiment in all cases: log2 fold change, soluble protein after heating vs DMSO (PISA); higher = thermal stabilisation; K562 cells, 10 uM, 30 min; active = over 0.2 and 3.5 SD of the protein, either way, in both replicates (recomputed)
Compound in assay [1]: COC1=CC=C(C=C1)CN2C=CC3=C2C=C(C=C3)C(=O)NO
The essentials:
(§1)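 K562 cells at 2×10^6 cells/mL were given 10 μM compound for 30 min. Aliquots then went through 3 min of heating across 48°C-58°C, were pooled, and were extracted in PBS with 0.5% NP-40 at 4°C, and the supernatant after 21,000xg for 90 min was quantified by TMTpro 16plex LC-MS/MS with channel sums equalised. Thermal stability relative to control samples, from duplicates, is given as log2 fold change.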

Compound in assay [2]: CON(C)C(=O)N1N=C(c2cc(F)ccc2F)S[C@@]1(CCCN)c1ccccc1 [filanesib]
An outline of the steps:
as §1

Compound in assay [3]: CO[C@H]1C[C@@H]2CC[C@@H](C)[C@@](O)(O2)C(=O)C(=O)N2CCCC[C@H]2C(=O)O[C@H]([C@H](C)C[C@@H]2CC[C@H](n3cnnn3)[C@H](OC)C2)CC(=O)[C@H](C)/C=C(\C)[C@@H](O)[C@@H](OC)C(=O)[C@H](C)C[C@H](C)/C=C/C=C/C=C/1C [zotarolimus]
The essentials: as §1

Compound in assay [4]: COc1cc(C(=O)O)ccc1NC(=O)[C@@H]1N[C@@H](CC(C)(C)C)[C@](C#N)(c2ccc(Cl)cc2F)[C@H]1c1cccc(Cl)c1F [idasanutlin]
An outline of the steps:
as §1

Compound in assay [5]: COc1cc(Nc2ncc3c(n2)-c2ccc(Cl)cc2C(c2c(F)cccc2OC)=NC3)ccc1C(=O)O [alisertib]
An outline of the steps:
as §1

Compound in assay [6]: COc1cc2nc(-c3cc(F)ccc3O)nc(N[C@@H]3CNC[C@H]3C(C)(C)O)c2cc1OC
The essentials: as §1

Compound in assay [7]: COc1cc2ncnc(Nc3ccc(F)c(Cl)c3)c2cc1OCCCN1CCOCC1 [gefitinib]
The essentials:
as §1

Compound in assay [8]: COc1cccc2cc(-c3nc([C@H]4CC[C@H](C(=O)O)CC4)n4ncnc(N)c34)[nH]c12
The essentials:
as §1

Compound in assay [9]: CS(=O)(=O)CCNCc1ccc(-c2ccc3ncnc(Nc4ccc(OCc5cccc(F)c5)c(Cl)c4)c3c2)o1 [lapatinib]
An outline of the steps: as §1

Compound in assay [10]: CS(=O)(=O)N1CCN(Cc2cc3nc(-c4cccc5[nH]ncc45)nc(N4CCOCC4)c3s2)CC1 [pictilisib]
The essentials: as §1

The full data set covers some 7,900 targets. This sample favours those with a hit. About 0.6% of all pairs of compound and target were hits. Values without a mark were called inactive.

Chain of UniProt O95602 (O95602 whole entry, looked up): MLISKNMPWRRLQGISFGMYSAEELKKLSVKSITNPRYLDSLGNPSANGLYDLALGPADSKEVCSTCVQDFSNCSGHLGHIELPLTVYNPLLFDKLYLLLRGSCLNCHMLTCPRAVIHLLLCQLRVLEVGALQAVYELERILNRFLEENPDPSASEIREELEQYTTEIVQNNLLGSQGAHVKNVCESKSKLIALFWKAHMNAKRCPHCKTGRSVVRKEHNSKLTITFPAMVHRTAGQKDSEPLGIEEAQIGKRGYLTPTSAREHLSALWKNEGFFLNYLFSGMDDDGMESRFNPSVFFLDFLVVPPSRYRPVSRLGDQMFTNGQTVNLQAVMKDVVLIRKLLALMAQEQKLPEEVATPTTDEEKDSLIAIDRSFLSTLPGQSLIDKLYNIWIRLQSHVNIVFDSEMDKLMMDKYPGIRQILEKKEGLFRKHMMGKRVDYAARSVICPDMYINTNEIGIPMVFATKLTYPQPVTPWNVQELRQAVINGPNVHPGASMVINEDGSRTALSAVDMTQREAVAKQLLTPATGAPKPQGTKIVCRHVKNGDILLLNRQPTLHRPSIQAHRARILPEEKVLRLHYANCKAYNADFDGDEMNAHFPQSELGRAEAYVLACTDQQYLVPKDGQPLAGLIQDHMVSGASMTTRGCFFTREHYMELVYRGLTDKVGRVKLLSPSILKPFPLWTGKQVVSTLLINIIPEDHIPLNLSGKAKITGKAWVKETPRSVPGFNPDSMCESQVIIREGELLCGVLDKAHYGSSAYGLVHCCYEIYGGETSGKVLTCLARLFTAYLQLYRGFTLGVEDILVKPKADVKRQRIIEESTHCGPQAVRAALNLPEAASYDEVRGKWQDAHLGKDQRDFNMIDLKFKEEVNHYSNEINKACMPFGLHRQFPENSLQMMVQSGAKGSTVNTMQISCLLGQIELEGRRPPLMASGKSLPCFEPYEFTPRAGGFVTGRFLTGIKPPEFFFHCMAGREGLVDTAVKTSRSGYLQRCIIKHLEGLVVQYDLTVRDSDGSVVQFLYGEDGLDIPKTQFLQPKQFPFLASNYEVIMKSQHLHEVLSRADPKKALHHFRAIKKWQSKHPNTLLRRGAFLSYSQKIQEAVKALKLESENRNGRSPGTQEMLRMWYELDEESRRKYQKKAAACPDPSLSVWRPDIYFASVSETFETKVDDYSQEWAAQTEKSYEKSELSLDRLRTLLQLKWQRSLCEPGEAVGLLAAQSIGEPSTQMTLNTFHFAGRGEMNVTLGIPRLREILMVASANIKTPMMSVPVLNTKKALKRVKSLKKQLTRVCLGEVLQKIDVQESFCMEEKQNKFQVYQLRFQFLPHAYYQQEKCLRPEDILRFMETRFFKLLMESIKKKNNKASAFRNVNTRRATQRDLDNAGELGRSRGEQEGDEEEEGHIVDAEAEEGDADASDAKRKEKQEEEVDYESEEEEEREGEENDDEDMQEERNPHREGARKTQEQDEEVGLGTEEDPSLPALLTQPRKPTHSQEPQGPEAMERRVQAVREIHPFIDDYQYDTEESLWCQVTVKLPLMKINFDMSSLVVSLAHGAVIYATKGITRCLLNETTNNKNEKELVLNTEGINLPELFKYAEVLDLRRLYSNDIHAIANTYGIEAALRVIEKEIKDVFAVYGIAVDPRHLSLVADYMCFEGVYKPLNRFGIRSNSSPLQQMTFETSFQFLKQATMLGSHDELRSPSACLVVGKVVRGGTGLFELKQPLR
Chain of UniProt Q14289 (Q14289 whole entry, looked up): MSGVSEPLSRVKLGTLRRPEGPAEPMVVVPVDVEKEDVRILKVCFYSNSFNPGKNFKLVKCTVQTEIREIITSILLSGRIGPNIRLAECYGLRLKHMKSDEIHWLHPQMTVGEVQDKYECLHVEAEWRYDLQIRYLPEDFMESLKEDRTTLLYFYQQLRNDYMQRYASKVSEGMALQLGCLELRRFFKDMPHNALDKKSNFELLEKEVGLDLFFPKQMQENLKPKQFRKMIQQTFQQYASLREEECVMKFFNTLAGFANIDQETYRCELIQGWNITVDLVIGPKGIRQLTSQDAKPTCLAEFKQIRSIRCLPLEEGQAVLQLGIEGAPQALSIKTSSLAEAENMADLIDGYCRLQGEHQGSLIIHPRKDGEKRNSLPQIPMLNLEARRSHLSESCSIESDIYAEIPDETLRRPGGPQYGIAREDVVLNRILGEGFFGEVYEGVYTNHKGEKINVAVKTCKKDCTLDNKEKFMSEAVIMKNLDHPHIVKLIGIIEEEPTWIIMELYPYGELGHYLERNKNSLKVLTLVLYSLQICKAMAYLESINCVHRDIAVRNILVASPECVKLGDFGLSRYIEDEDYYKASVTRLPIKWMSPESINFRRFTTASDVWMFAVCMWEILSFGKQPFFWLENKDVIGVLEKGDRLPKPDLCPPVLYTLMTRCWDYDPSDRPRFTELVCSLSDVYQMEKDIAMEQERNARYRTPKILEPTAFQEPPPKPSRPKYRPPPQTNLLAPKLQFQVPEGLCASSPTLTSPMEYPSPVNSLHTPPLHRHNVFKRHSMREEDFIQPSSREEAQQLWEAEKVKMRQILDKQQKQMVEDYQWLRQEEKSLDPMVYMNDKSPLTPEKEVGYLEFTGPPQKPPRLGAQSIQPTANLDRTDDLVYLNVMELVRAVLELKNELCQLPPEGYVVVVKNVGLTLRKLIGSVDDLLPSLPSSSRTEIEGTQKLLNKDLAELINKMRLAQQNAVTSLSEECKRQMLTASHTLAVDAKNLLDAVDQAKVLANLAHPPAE
Chain of UniProt O60678 (O60678 whole entry, looked up): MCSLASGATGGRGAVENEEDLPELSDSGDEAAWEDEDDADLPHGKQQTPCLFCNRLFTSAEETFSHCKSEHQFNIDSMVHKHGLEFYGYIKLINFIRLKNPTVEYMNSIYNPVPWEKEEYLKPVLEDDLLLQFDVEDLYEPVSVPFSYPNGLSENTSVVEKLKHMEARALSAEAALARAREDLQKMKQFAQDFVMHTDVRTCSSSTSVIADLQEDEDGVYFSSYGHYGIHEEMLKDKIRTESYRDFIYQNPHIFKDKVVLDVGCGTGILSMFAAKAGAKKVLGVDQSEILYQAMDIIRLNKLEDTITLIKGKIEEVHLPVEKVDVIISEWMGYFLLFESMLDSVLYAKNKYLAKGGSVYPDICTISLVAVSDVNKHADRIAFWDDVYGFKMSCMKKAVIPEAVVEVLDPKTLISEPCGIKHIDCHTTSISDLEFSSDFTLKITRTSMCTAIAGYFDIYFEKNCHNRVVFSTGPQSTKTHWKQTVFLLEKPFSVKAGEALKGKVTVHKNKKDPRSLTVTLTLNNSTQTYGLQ
Chain of UniProt O60256 (O60256 whole entry, looked up): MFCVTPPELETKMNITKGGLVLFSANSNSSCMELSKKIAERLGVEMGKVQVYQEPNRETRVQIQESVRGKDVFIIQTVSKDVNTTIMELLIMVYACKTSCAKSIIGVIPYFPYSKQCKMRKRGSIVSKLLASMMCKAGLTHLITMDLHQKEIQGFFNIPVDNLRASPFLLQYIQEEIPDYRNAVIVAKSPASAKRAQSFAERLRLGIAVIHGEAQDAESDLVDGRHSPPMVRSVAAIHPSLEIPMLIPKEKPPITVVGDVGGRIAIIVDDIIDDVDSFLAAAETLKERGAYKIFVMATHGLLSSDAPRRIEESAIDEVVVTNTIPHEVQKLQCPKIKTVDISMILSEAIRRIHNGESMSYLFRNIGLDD
Chain of UniProt P05423 (P05423 whole entry, looked up): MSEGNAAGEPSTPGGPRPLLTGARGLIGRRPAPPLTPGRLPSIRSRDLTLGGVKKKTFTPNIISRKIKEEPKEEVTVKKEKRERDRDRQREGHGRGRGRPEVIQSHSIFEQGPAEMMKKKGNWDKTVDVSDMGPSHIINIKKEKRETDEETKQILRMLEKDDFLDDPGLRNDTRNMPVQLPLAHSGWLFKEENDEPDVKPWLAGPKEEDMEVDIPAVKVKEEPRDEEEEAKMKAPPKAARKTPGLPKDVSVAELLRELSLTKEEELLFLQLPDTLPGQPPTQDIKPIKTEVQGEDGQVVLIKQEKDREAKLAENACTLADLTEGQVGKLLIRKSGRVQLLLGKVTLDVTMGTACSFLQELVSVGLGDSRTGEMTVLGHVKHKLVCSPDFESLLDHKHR
Chain of UniProt P10644 (P10644 whole entry, looked up): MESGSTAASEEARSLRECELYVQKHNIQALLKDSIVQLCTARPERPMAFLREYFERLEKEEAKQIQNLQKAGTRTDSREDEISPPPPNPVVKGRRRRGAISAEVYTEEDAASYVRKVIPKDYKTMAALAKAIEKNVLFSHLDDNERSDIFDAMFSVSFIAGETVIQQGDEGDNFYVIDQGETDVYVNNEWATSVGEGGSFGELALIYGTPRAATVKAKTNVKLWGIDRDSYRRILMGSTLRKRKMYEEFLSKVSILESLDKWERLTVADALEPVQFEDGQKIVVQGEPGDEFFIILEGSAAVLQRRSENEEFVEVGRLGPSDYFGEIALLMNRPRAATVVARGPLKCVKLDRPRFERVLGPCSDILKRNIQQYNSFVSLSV
Chain of UniProt P0CAP2 (P0CAP2 whole entry, looked up): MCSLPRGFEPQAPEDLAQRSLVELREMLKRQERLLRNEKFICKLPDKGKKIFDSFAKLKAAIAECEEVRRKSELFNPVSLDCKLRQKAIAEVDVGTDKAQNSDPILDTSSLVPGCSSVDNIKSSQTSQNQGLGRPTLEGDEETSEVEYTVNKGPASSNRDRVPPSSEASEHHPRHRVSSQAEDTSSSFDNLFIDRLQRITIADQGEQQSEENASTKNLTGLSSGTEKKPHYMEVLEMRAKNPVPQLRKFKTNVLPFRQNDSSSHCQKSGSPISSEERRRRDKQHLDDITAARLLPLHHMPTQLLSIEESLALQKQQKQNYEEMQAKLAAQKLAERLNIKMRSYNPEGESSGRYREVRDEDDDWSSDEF
Chain of UniProt Q9Y478 (Q9Y478 whole entry, looked up): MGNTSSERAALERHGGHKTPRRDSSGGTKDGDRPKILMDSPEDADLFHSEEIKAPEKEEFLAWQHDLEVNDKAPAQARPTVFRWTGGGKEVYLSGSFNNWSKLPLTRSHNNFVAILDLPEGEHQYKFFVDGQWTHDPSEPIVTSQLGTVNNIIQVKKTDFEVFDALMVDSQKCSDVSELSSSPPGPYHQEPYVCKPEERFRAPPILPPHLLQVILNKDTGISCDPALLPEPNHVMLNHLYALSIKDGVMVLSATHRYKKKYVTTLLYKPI

In the case of PTMA (UniProt P06454), the log2 fold change was 0.118 in assay [1]; -0.093 in [2]; -0.054 in assay [3]; -0.045 in assay [4]; -0.596 (active) in assay [5]; -0.049 in [6]. Moreover, the log2 fold change in [7] is 0.029; in assay [8], 0.043; in [9] it was -0.016; in [10], 0.001.

Consider PPP6R1 (UniProt Q9UPN7), for which the log2 fold change in assay [1] is -0.002; in assay [2], -0.072; in assay [3], -0.005; in assay [4] it was -0.032; in [5] it was -0.098; in assay [6], -0.055. In addition, the log2 fold change in assay [7] is 0.012; in assay [8], 0.014; in assay [9], 0.016; in assay [10], 0.

As to PSMD3 (UniProt O43242), the log2 fold change is -0.058 in assay [1]; 0.061 in [2]; 0.021 in assay [3]; 0.003 in assay [4]; -0.075 in assay [5]; -0.089 in [6]. The log2 fold change in assay [7] is -0.035; in assay [8], -0.011; in [9], 0.061; in assay [10], -0.023.

Consider PARN (UniProt O95453), for which the log2 fold change in assay [1] is 0.001; in assay [2], -0.015; in assay [3], -0.009; in [4] it was -0.028; in [5] it was 0.001; in [6], 0.051. For the same target, the log2 fold change in [7] was -0.009; in assay [8] it was 0.04; in assay [9], -0.028; in [10], -0.036.

Take PRKAB1 (UniProt Q9Y478): the log2 fold change in [1] is 0.024; in assay [2], -0.022; in [3] it was 0.07; in assay [4] it was -0.223; in assay [5], -0.105; in assay [6] it was -0.034. Also, the log2 fold change in assay [7] is -0.024; in assay [8], 0.05; in assay [9] it was -0.049; in [10] it was -0.063.

With PRMT3 (UniProt O60678), the log2 fold change in [1] is 0.026; in [2] it was -0.099; in [3] it was 0.008; in assay [4], -0.017; in [5], -0.005; in assay [6], 0.098. Besides, the log2 fold change in [7] is -0.122; in assay [8], -0.111; in [9], 0.013; in [10], 0.048.

Turning to POLR2M (UniProt P0CAP2), the log2 fold change in [1] was -0.025; in [2], -0.004; in [3] it was -0.05; in assay [4], -0.022; in assay [5], -0.015; in assay [6], 0.094. Moreover, the log2 fold change in [7] is -0.08; in assay [8] it was 0.054; in [9] it was -0.044; in [10], -0.254 (active).

Turning to POLR1A (UniProt O95602), the log2 fold change is 0.248 in [1]; 0.075 in assay [2]; -0.05 in assay [3]; 0.063 in assay [4]; -0.076 in [5]; -0.007 in assay [6]. The log2 fold change in [7] is 0.037; in assay [8], -0.008; in [9], 0.069; in [10], 0.078.

Take POLR3D (UniProt P05423): the log2 fold change in assay [1] is -0.014; in assay [2], 0.041; in [3], 0.065; in assay [4] it was 0.574 (active); in assay [5], -0.091; in assay [6], -0.017. Besides, the log2 fold change in assay [7] was 0.036; in assay [8], -0.136; in assay [9] it was -0.001; in [10], 0.013.

Take PRPSAP2 (UniProt O60256): the log2 fold change in [1] was -0.168; in assay [2], 0.084; in [3], 0.029; in [4], 0.012; in assay [5], -0.078; in [6] it was 0.011. The log2 fold change is -0.022 in [7], 0.025 in [8], -0.011 in assay [9] and -0.233 (active) in [10].

PRKAR1A (UniProt P10644): the log2 fold change in assay [1] was 0.079; in assay [2], 0.042; in assay [3], 0.046; in assay [4] it was -0.045; in [5], -0.075; in [6], 0.131. Further, the log2 fold change was 0.046 in [7], -0.132 in assay [8], 0 in assay [9] and 0.206 in assay [10].

As to PI4K2A (UniProt Q9BTU6), the log2 fold change in assay [1] was 0.012; in assay [2], -0.066; in assay [3] it was -0.037; in assay [4] it was -0.044; in assay [5], -0.006; in assay [6] it was -0.015. In addition, the log2 fold change in assay [7] is -0.027; in [8], 0.005; in assay [9], 0; in [10], 0.049.

As for PTK2B (UniProt Q14289), the log2 fold change in [1] is 0.083; in [2] it was -0.077; in [3] it was 0.019; in assay [4] it was 0.026; in [5], 0.064; in [6], 0.345. For the same target, the log2 fold change in assay [7] was -0.011; in [8], -0.057; in assay [9], -0.022; in assay [10] it was 0.117.

As to PSMC6 (UniProt P62333), the log2 fold change was -0.059 in assay [1]; 0.083 in assay [2]; -0.003 in assay [3]; 0.005 in assay [4]; -0.093 in assay [5]; -0.024 in assay [6]. Besides, the log2 fold change in assay [7] was -0.038; in [8] it was -0.057; in assay [9] it was 0.049; in assay [10], -0.054.

Consider PISD (UniProt Q9UG56), for which the log2 fold change is -0.018 in assay [1]; -0.012 in [2]; 0.015 in [3]; -0.074 in assay [4]; -0.024 in assay [5]; 0.148 in assay [6]. Moreover, the log2 fold change in assay [7] was 0.008; in assay [8], 0.012; in [9], -0.009; in assay [10], 0.036.
